From PubChem BioAssay AID2551 (National Center for Advancing Translational Sciences (NCATS), 2010) come the findings set out here.

Among all 310,000 compounds or so, about 17,000 (5.5%) were called active. Not shown: some 11% with an inconclusive outcome. The sample as a whole holds a higher share of actives than the screen did. Unmarked numbers belong to inactive results. Calls come from the whole dose curve; as a rule, active = well fitted inhibition curve with a large enough effect; inconclusive = small, poorly fitted or top-dose-only effect, or effect the other way; inactive = no such curve, though single readings can be large or run the other way.
% is set by controls: 0 for no effect and ±100 for the full control effect; potency is the fitted concentration of half-maximal effect.

The target of the experiment is Nuclear receptor ROR-gamma (Mus musculus) (UniProt P51450). The experiment can be described thus: qHTS for inhibitors of ROR gamma transcriptional activity. Note: nearly all actives have a fitted effect of over 60% in size. The conditions noted are these: Drosophila S2 Gal4-RORgamma UAS-luciferase reporter, 20 h; series mostly up to 53.6 µM; activity change, negative = inhibition: at the top concentration. The procedure, abridged: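 Drosophila S2 cells stably expressing Gal4-DBD/mouse RORγ fusion under metallothionein promoter plus UAS-luciferase; compound 1 h, then 700 uM CuSO4 induction for 20 h at ambient temperature; inhibition read as reduced luminescence.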
Nuclear receptor ROR-gamma (Mus musculus), sequence (P51450 whole entry, looked up, the tested form may be a part): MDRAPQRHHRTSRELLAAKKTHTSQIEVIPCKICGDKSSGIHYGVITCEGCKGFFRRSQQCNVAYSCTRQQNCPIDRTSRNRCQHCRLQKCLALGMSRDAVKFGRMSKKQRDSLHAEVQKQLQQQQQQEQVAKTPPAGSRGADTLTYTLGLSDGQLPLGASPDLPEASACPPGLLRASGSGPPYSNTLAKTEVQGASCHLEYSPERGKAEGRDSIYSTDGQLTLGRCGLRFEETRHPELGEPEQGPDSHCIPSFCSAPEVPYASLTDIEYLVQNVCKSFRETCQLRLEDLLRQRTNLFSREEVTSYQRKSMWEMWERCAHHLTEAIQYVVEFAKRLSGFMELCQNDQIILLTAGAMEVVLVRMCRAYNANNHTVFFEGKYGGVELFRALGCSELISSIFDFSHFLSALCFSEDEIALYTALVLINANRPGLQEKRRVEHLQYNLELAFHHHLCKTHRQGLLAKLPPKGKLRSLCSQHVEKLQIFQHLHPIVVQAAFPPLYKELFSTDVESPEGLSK
On to `CC(C)=C(NC(=O)c1ccco1)C(=O)NCCc1nc2ccccc2[nH]1`, for which the “activity change, negative = inhibition” value was -9.69%.

In the case of `CN(C)c1ccnc(Nc2ccc(F)cc2)c1C#N`, the “activity change, negative = inhibition” value was -2.79%.

In the case of `Cn1cccc1/C=N/NC(=O)c1ccc(OC(F)(F)C(F)F)cc1`, the Potency is 2 µM (active).

For the molecule `O=C(N/N=C/C=C/c1ccco1)c1cccs1`, the Potency is 5.01 µM (active).

Regarding `COc1cccc(NC(=O)COc2cc(C)cc3oc(=O)cc(C)c23)c1`, the “activity change, negative = inhibition” value was 4%.

For the molecule `COc1cccc(C2c3[nH]c4ccccc4c3CCN2Cc2cccc(C)n2)c1` (stereo not given), the Potency was 12.6 µM (active).

`CCOC(=O)C1CN(S(=O)(=O)c2ccc(OC)cc2)c2cc(Cl)ccc2O1` (stereo not given): the “activity change, negative = inhibition” value was -1.61%.

Turning to `CCCCCc1ccc(-c2ccc(OCC)cc2)nc1`, the “activity change, negative = inhibition” value was -33.7%.

As to `CCOC(=O)C1(Cc2ccccc2C)CCCN(C(=O)CN2C(=O)CSC2=O)C1` (stereo not given), the “activity change, negative = inhibition” value was 0%.

Consider `N/C(=N\OC(=O)Nc1ccc(Cl)c(Cl)c1)c1ncc(C(F)(F)F)cc1Cl`, for which the “activity change, negative = inhibition” value is 7.87%.

For the molecule `CC(C)(C)n1nnnc1C(c1ccc2ncccc2c1)N1CCSCC1` (stereo not given), the Potency was 10 µM (active).

Regarding `CCOc1ccccc1/C=N/NC(=O)CNC(=O)COc1ccccc1`, the “activity change, negative = inhibition” value was 12.2%.

For the molecule `COC(=O)COc1ccc2c(=O)c(Oc3ccccc3Br)coc2c1`, the “activity change, negative = inhibition” value is -14.6%.

With `CCCC1=Nc2cc(C(=O)NCCN3CCCC3)ccc2Sc2ccccc21`, the “activity change, negative = inhibition” value was -10.6%.

With `Cc1c(OC(C)C(=O)NCC2CCC(C(=O)O)CC2)ccc2c1oc(=O)c1ccccc12` (stereo not given), the “activity change, negative = inhibition” value was 13.2%.

`Cc1cc(C(=O)N/N=C/c2ccccc2[N+](=O)[O-])c(C)o1`: the “activity change, negative = inhibition” value is 14.4%.

Take `CC(NC(=O)Nc1ccccc1)c1ccccc1` (stereo not given): the “activity change, negative = inhibition” value was -8.38%.

For `N#CC1=C(SCc2ccccc2)NC(=O)C(C#N)C12CCCC2` (stereo not given), the activity change, negative = inhibition is 26.7% [at 0.365 µM].

`COc1cc(OC)c(C(=O)NC2CCCCCC2)cc1OC`: the “activity change, negative = inhibition” value was 3.98%.

Turning to `COc1ccccc1-c1nnc(NC(=O)c2cccc(N3C(=O)CCC3=O)c2)o1`, the Potency is 11.2 µM (active).

For the molecule `O=C(NCCc1ccc(Cl)cc1)c1cccc(N2CCCC2=O)c1`, the “activity change, negative = inhibition” value is 41.2%.

Regarding `CC(=O)N/N=C(\C)c1ccc(Br)cc1Br`, the Potency was 10 µM (active).

As for `NNC(=O)CSc1nnc(-c2ccccc2)n1-c1ccccc1`, the “activity change, negative = inhibition” value is 1.72%.

With `CCOC(=O)c1c(NC(=S)NC)sc2c1CCCC2`, the Potency was 0.891 µM (active).

For the molecule `O=C(CCC(=O)N/N=C/c1ccc(Br)o1)N/N=C/c1ccc(Br)o1`, the “activity change, negative = inhibition” value was -1.84%.

`CCCCC(CC)CNC(=O)CCCCn1c(=O)[nH]c2ccsc2c1=O` (stereo not given): the “activity change, negative = inhibition” value is -18.2%.

As for `O=C1CSC(=S)N1c1ccc(Cl)c(Cl)c1`, the “activity change, negative = inhibition” value is -1.7%.

In the case of `O=C(CCc1nnc2ccc(NCc3ccccc3Cl)nn12)NCC1CCN(C2CCCC2)C1` (stereo not given), the “activity change, negative = inhibition” value was 0.106%.

Regarding `N#C/C(=C(/O)COC(=O)COc1ccc(Cl)cc1)c1nc2ccccc2[nH]1`, the Potency was 8.91 µM (active).

Regarding `CN(C(=O)CC1C(=O)NCCN1Cc1ccc2ccccc2c1)C1CCOCC1` (stereo not given), the “activity change, negative = inhibition” value is -9.24%.

With `COc1ccccc1CNc1ncnc2ccc(-c3c(C)noc3C)cc12`, the Potency was 5.01 µM (active).

On to `CCCCSCCCNC(=O)C1CCC(CNS(=O)(=O)c2ccc(NC(C)=O)cc2)CC1` (stereo not given), for which the “activity change, negative = inhibition” value is 36.7%.

Take `Cc1ccc(S(=O)(=O)c2nnn3c2nc(N2CCN(c4ccccn4)CC2)c2ccccc23)cc1`: the “activity change, negative = inhibition” value was -12.8%.

Consider `Cc1cc(C)cc(OCC(=O)NC(C)c2ccccc2)c1` (stereo not given), for which the “activity change, negative = inhibition” value was 24.4%.

As for `CCCCN(CCCC)CCNC(=O)CN1C(=O)COc2ccc(S(=O)(=O)N3CCOCC3)cc21`, the “activity change, negative = inhibition” value was -12.1%.

In the case of `O=C(O)COc1ccc(/C=N/O)cc1Br`, the “activity change, negative = inhibition” value is -9.27%.

Turning to `O=C1CCC(C(=O)N2CCN(c3ccccc3Cl)CC2)CN1CC1CCCCC1` (stereo not given), the “activity change, negative = inhibition” value is 34.9%.

As for `Cc1ccc(C(=O)N/N=C\c2cc(Br)c(Br)o2)cn1`, the Potency is 11.2 µM (active).

Consider `CCCCn1c(CN2CCN(CCO)CC2)nc2ccccc21`, for which the “activity change, negative = inhibition” value is -0.635%.

Take `COC(=O)C1=C(C)OC(N)=C(C#N)C1c1cc(OC)ccc1OC` (stereo not given): the “activity change, negative = inhibition” value was -29.4%.

As for `O=C(Nc1ccc2oc(-c3ccccc3F)nc2c1)c1ccco1`, the “activity change, negative = inhibition” value is -3.51%.

Turning to `COCCNC(=O)CN(Cc1ccco1)C(=O)CCC(=O)Nc1nccs1`, the “activity change, negative = inhibition” value was -1.62%.

For the molecule `Cc1ccc(/C=N/NC(=O)Cn2nc(C)c(Br)c2C)o1`, the “activity change, negative = inhibition” value is -22.6%.

As to `CCOC(=O)c1cc(Sc2ccccc2N)cc(C(=O)OCC)n1`, the “activity change, negative = inhibition” value was 43.4%.

For the molecule `CC(C)Oc1ccc(C(CC(=O)N2CCOCC2)C(C)C)cc1` (stereo not given), the “activity change, negative = inhibition” value was 11.9%.

Consider `COc1ccc(OCC(O)CN(C)C(=O)C(C)Oc2ccccc2)cc1` (stereo not given), for which the “activity change, negative = inhibition” value was 11.1%.

`Fc1ccc(-c2ccc(NCCN3CCOCC3)nn2)cc1`: the “activity change, negative = inhibition” value was 20%.

As for `COc1ccccc1C(=O)NC(=S)NC12CC3CC(CC(C3)C1)C2`, the “activity change, negative = inhibition” value is -11%.

Turning to `CCCOc1ccc(Cc2c(O)nc(SC)[nH]c2=O)cc1C`, the “activity change, negative = inhibition” value is 30.8%.

On to `O=C(NCCc1c[nH]c2ccccc12)c1cccc(Br)c1`, for which the “activity change, negative = inhibition” value was -2.38%.

For `c1ccc(-c2cc(-c3ccccc3)[nH]n2)cc1`, the “activity change, negative = inhibition” value is 14.3%.

Take `N#Cc1cccc(CS(=O)(=O)c2nnnn2-c2cc(C(F)(F)F)cc(C(F)(F)F)c2)c1`: the “activity change, negative = inhibition” value was 16.1%.

For the molecule `Cc1ccc(-c2cc(C(=O)N/N=C/C=C/c3ccccc3)n[nH]2)o1`, the Potency is 7.08 µM (active).

Turning to `COc1cc(NC(=S)NCc2ccc(S(N)(=O)=O)cc2)cc(OC)c1`, the “activity change, negative = inhibition” value is 3.21%.

In the case of `CC(C)(COC(=O)Nc1ccccc1)COC(=O)Nc1ccccc1`, the “activity change, negative = inhibition” value is -2.91%.
